Unmarked numbers belong to inactive results. Active and inactive are the calls of the source.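 Rule for the calls: active = IC50 of 10 µM or lower; inactive = IC50 above 10 µM.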
Test: binders of r(CAG) RNA repeats, SAR follow-up, biochemical, fluorescence, dose response, MedChem round 1 (AID 743497)
Settings: r(CAG) RNA 1x1 AA loop, TO-PRO-1 displacement fluorescence

Compound	IC50
CCN(CC)C(=O)/C=C/c1cn(-c2ccccc2)nc1-c1ccccc1	> 29.9 µM
Cc1ccc(-c2nn(-c3ccccc3)cc2/C=C/C(=O)Nc2ccc(S(N)(=O)=O)cc2)cc1	29.1 µM
N#C/C(=C/c1cn(Cc2ccccc2)nc1-c1cccnc1)C(=O)Nc1ccc(C(=O)O)cc1	16 µM
NS(=O)(=O)c1ccc(NC(=O)/C=C/c2cn(-c3ccccc3)nc2-c2cccc(Cl)c2)cc1	> 29.9 µM
CC(=O)NS(=O)(=O)c1ccc(NC(=O)/C=C/c2cn(-c3ccccc3)nc2-c2ccccc2)cc1	1.62 µM (active)
COc1ccc(-c2nn(-c3ccccc3)cc2/C=C/C(=O)Nc2ccc(C(=O)O)cc2)cc1	1.94 µM (active)
CCN(c1ccccc1)S(=O)(=O)c1ccc(NC(=O)c2oc3ccc(F)cc3c2C)cc1	> 29.9 µM
CN(C)CCCNC(=O)/C=C/c1cn(-c2ccccc2)nc1-c1ccccc1	> 29.9 µM
Cc1c(C(=O)Nc2ccc(S(=O)(=O)N(C)Cc3ccccc3)cc2)oc2ccc(F)cc12	> 29.9 µM
O=C(/C=C\c1cn(-c2ccccc2)nc1-c1ccc(F)cc1)Nc1ccc(C(=O)O)cc1	2.15 µM (active)
CN1C(=O)/C(=C/c2cn(-c3ccccc3)nc2-c2ccccc2)c2ccccc21	> 29.9 µM
Cc1c(C(=O)Nc2ccc(S(=O)(=O)Nc3ncccn3)cc2)oc2ccc(F)cc12	> 29.9 µM
CCOC(=O)N1CCC(NC(=O)/C=C/c2cn(-c3ccccc3)nc2-c2ccccc2)CC1	> 29.9 µM
CNC(=O)Cc1ccc(NC(=O)/C=C/c2cn(-c3ccccc3)nc2-c2ccc(F)cc2)cc1	> 29.9 µM
CN(C)C(=O)C1CCN(C(=O)/C=C/c2cn(-c3ccccc3)nc2-c2ccccc2)CC1	> 29.9 µM
O=C(/C=C/c1cn(-c2ccccc2)nc1-c1ccccc1)NCCc1c[nH]c2ccccc12	> 29.9 µM
Cc1ccc(-c2nn(-c3ccccc3)cc2/C=C/C(=O)Nc2cccc(S(N)(=O)=O)c2)cc1	> 29.9 µM
Cc1c(C(=O)Nc2ccc(S(=O)(=O)NCCCN3CCOCC3)cc2)oc2ccc(F)cc12	> 29.9 µM
CS(=O)(=O)Nc1cc(NC(=O)/C=C/c2cn(-c3ccccc3)nc2-c2ccccc2)ccc1F	6.38 µM (active)
COc1ccc(-c2nn(-c3ccccc3)cc2/C=C/C(=O)Nc2cccc(NC(C)=O)c2)cc1OC	> 29.9 µM
O=C(/C=C/c1cn(-c2ccccc2)nc1-c1ccccc1)Nc1cc(S(=O)(=O)N2CCCC2)ccc1Cl	> 29.9 µM
O=C(/C=C/c1cn(-c2ccccc2)nc1-c1ccccc1)NCCO	> 29.9 µM
O=C(/C=C/c1cn(-c2ccccc2)nc1-c1ccccc1)N1CCN(CC(=O)N2CCCC2)CC1	> 29.9 µM
COc1ccc(NC(=O)/C=C/c2cn(-c3ccccc3)nc2-c2ccc(OC)cc2)cc1	> 29.9 µM
COC(=O)c1ccc(NC(=O)/C=C/c2cn(CCC#N)nc2-c2ccc(F)cc2)cc1	> 29.9 µM
NC(=O)c1cc(NC(=O)/C=C/c2cn(-c3ccccc3)nc2-c2ccc(F)cc2)c(F)cc1F	> 29.9 µM
CN1CCC(N(C)C(=O)/C=C/c2cn(-c3ccccc3)nc2-c2ccccc2)CC1	> 29.9 µM
O=C(/C=C/c1cn(-c2ccccc2)nc1-c1ccccc1)NCc1ccccc1	> 29.9 µM
CCN1CCN(C(=O)/C=C/c2cn(-c3ccccc3)nc2-c2ccccc2)CC1	> 29.9 µM
O=C(/C=C/c1cn(-c2ccccc2)nc1-c1ccc2ccccc2c1)Nc1ccc(C(=O)O)cc1	2.18 µM (active)

From PubChem BioAssay AID743497 (The Scripps Research Institute Molecular Screening Center, 2014)
